# Experimental data reported in PubChem BioAssay (NCATS).
# Records with an inconclusive call do not appear. Unmarked numbers belong to inactive results. Active and inactive are the calls of the source. Calls follow the shape of the dose curve; as a rule, active = well fitted cell-killing curve with a large enough effect; inconclusive = small, poorly fitted or top-dose-only effect, or effect the other way; inactive = flat fitted curve, though single readings scatter.
# Tested on: CAOV3
# Assay: Primary qHTS to identify gynecologic anti-cancer compounds using libraries of approved drugs and bioactive compounds (AID 1345084); also: nearly all actives have a fitted effect of over 55% in size
# Conditions: Gynecologic cancer cell panel viability, ATPlite luminescence, 48 h; series mostly up to 57.5 µM; activity change, negative = cytotoxicity: at the top concentration
# Text: National Center for Advancing Translational Sciences [NCATS] Assay Overview: Chemotherapeutic drug responses vary from cancer to cancer and from patient to patient. These variations could be caused by a number of factors including patient genomic background, tumor mutations, tumor heterogeneity, and aspects of drug treatment. Chemotherapeutic drug resistance is also a common issue and can lead to ineffective treatment and patient death. Here we have profiled the cell killing effects of thousands of compounds to characterize the responses in three gynecological cancers, identify cancer-selective compounds, and understand the diversity of responses to these compounds from pan-cancer suppressors to single cell line selective compounds. In this assay, we screened a 7,914 compound drug library that included approved drug and bioactive compounds in six ovarian, three cervical, and […] placental cancer cell lines using the ATPlite assay for cell viability. […] The cervical cancer cell lines included HeLa, Ca Ski, and C-33 A. The placental cancer cell lines included JEG-3. HEK 293T cells were used as the control cell line to determine the selectivity index. ATPlite is a luminescence based assay reliant on the conversion of a luciferase substrate to light in the presence of ATP. As a cytotoxic compound will suppress growth and decrease the number of cells, the concentration of ATP will decrease, and less light signal will be detected in the well.
# Assay Protocol Summary: 1,000 cells in 4 uL of media were dispensed into white, solid bottom 1536-well plates using a Multidrop Combi (Thermo Scientific). The Assay plates were incubated for 16 hours at 37 C with 5% CO2 in assay plates, followed by the addition of 23 nL of DMSO or drug dissolved in DMSO. Each compound was assayed in five concentrations (0.092, 0.46, 2.3, 11.5, and 57.5 uM), using the automated Wako 1536 Pin Tool workstation and incubated at 37 C with 5% CO2 48 hours. 4 uL of ATPlite, the ATP monitoring reagent, was then added to the each well of the assay plates using the Multidrop Combi reagent dispenser followed by incubation for 15 minutes at room temperature. The resulting luminescence was measured using the ViewLux plate reader.
# % is scaled to controls: 0 for no effect and ±100 for the full control effect; potency is read from the fitted curve at half-maximal effect.
SMILES,"activity change, negative = cytotoxicity",Potency
CC(=O)CC(c1ccc([N+](=O)[O-])cc1)c1c(O)c2ccccc2oc1=O (stereo not given),0.179%,
CCOC(=O)OC(C)OC1=C(C(=O)Nc2ccccn2)N(C)S(=O)(=O)c2ccccc21 (stereo not given),-8.96%,
CC1=C(C(=O)OC(C)C)C(c2cccc([N+](=O)[O-])c2)C(C(=O)OC2CN(C(c3ccccc3)c3ccccc3)C2)=C(N)N1 (stereo not given),11.7%,
C/C=C/c1ccc(OC)cc1,-1.17%,
CCCCc1nc(Cl)c(CO)n1Cc1ccc(-c2ccccc2-c2nn[nH]n2)cc1,-1.1%,
C#C[C@]1(O)CC[C@H]2[C@@H]3CCc4cc(OC5CCCC5)ccc4[C@H]3CC[C@@]21C,-43.3%,
CCOC(=O)[C@H](CCc1ccccc1)N[C@@H](C)C(=O)N1Cc2ccccc2C[C@H]1C(=O)O,17.4%,
COC(=O)CCc1ccc(OCC(O)CNC(C)C)cc1 (stereo not given),,inactive
CC(Cc1ccccc1)(NC(=O)CN)c1ccccc1 (stereo not given),0.4%,
C#C[C@]1(O)CC[C@H]2[C@@H]3CCC4=CC(=O)CC[C@@H]4[C@H]3CC[C@@]21C,23.7%,
Cc1c(C(C)C)c(=O)n(-c2ccccc2)n1C,1.58%,
CN(C)CCCOc1nn(Cc2ccccc2)c2ccccc12,0.816%,
COCc1c(C(C)C)nc(C(C)C)c(/C=C/[C@@H](O)C[C@@H](O)CC(=O)O)c1-c1ccc(F)cc1,,7.08 µM (active)
CC(C)n1nc(-c2cc3cc(O)ccc3[nH]2)c2c(N)ncnc21,,1.58 µM (active)
c1ccc(OCc2ccc(CCCN3CCOCC3)cc2)cc1,1.43%,
CCN1CCN(c2cc3c(cc2F)c(=O)c(C(=O)O)cn3C2CC2)CC1,-0.975%,
Oc1cc(O)c2c(c1)O[C@H](c1ccc(O)c(O)c1)[C@H](O)C2,-5.44%,
CNC(=O)CN(CCN(CCN(CC(=O)[O-])CC(=O)NC)CC(=O)[O-])CC(=O)[O-].O.[Gd+3],6.87%,
CC(=O)N/N=C/c1ccc([N+](=O)[O-])o1,-1.28%,
O=S1(=O)c2cccc3cccc(c23)N1CCCN1CCN(c2ccc(F)cc2)CC1,-10.6%,

SMILES,"activity change, negative = cytotoxicity",Potency
O=C(O)CCCCC(=O)O,11%,
Cc1ccc(Nc2c(F)cccc2Cl)c(CC(=O)O)c1,,inactive
O=C(Nc1ccc(Cl)c(Cl)c1)C1CC1,-2.78%,
CCCOC(C(=O)OC1CCN(C)CC1)(c1ccccc1)c1ccccc1,-4.86%,
COc1cccc2c1C(=O)c1c(O)c3c(c(O)c1C2=O)C[C@@](O)(C(=O)CO)C[C@@H]3O[C@H]1C[C@H](N)[C@H](O)[C@H](C)O1,,2.51 µM (active)
Nc1ccc(C(=O)Nc2ccccc2N)cc1,-17.6%,
CC/C(=C(/CC)c1ccc(O)cc1)c1ccc(O)cc1,-0.632%,
NC[C@H]1O[C@H](O[C@H]2[C@H](O)[C@@H](O[C@H]3O[C@H](CO)[C@@H](O)[C@H](N)[C@H]3O)[C@H](N)C[C@@H]2N)[C@H](N)[C@@H](O)[C@@H]1O,2.04% [at 25.3 µM],
C=C1C(=C/C=C2\CCC[C@]3(C)[C@@H]([C@H](C)/C=C/[C@@H](O)C4CC4)CC[C@@H]23)C[C@@H](O)C[C@@H]1O,-4.82%,
Oc1ccc(Cl)cc1Sc1cc(Cl)ccc1O,2.27%,
CCCC(=O)O[C@]1(C(=O)CO)CC[C@H]2[C@@H]3CCC4=CC(=O)CC[C@]4(C)[C@H]3[C@@H](O)C[C@@]21C,,3.55 µM (active)
NC(CS)C(=O)O (stereo not given),5.52%,
Oc1c(Cl)cc(Cl)cc1Sc1cc(Cl)cc(Cl)c1O,14.6%,
CCC(C(=O)OCCN(CC)CC)c1ccccc1 (stereo not given),-4.59%,
CCCCS(=O)(=O)N[C@@H](Cc1ccc(OCCCCC2CCNCC2)cc1)C(=O)O,,inactive
C=C1C[C@H]2[C@@H]3C=C(C)C4=CC(=O)CC[C@]4(C)[C@H]3CC[C@]2(C)[C@@]1(OC(C)=O)C(C)=O,-18.9%,
CCCCCCc1ccc(O)cc1O,10.3%,
O=C1OCCN1/N=C/c1ccc([N+](=O)[O-])o1,-6.19%,
CC1=C(C(=O)O)N2C(=O)[C@@H](NC(=O)[C@H](N)c3ccc(O)cc3)[C@H]2SC1,-3.03%,
CO/N=C1\CN(c2nc3c(cc2F)c(=O)c(C(=O)O)cn3C2CC2)CC1CN (stereo not given),22.4%,
